Shown are actives, neighbours in structure and some others; about 2.9% of the full set was active somewhere.
Wnt act: activators of Wnt/beta-catenin signaling | Wnt/beta-catenin reporter cell assay, activator, plate reader | activation, % at 9.35 µM | 300,000 compounds, 1.2% hits; in the data active = activation above about 30%, passing the limit was not always enough; inconclusive = no clear call, values can overlap the other calls;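 also: 0% = neutral control wells and 100% = positive control wells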
MITF act: activators of MITF-driven TRPM1 promoter activity in SK-MEL-5 cells | SK-MEL-5 TRPM1-promoter luciferase, 24 h; % of positive control, neutral wells = 0 | activation, % at 12.5 µM | 300,000 compounds, 0.75% hits;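 active = mean activation of at least 80% with every replicate also reaching 80%; inconclusive = mean reaches 80% but some replicate falls short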;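 also: 0% = neutral control wells and 100% = parthenolide positive control wells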
Vif inh: HIV Vif inhibition; HEK293T cells, Vif self-association by quenched fluorescence, imaging, 24 h; AID 602346; 340,000 compounds, 0.35% hits; inhibition, % at 7.49 µM; in the data active = inhibition above about 50%, passing the limit was not always enough; inconclusive = no clear call, values can overlap the other calls; inactive = below about 31%
Glyco luc inh: N-linked glycosylation inhibition | D54 ERlucT glycosylation luciferase reporter, 24 h; percent of 100 nM tunicamycin response | reporter increase, % at 12.5 µM | 360,000 compounds, 0.23% hits | AID 588692;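 active = mean luciferase reporter signal, scaled so untreated is 0 and the glycosylation-blocking control 100, at or above a set limit in every replicate; inconclusive = mean reaches the limit but not every replicate does; inactive = mean below the limit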;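 also: luciferase carries N-glycosylation sites so blocking glycosylation raises the light; 0% = median of neutral control wells and 100% = median of 100 nM tunicamycin wells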
PvdQ inh: blocks Pseudomonas aeruginosa PvdQ acylase activity; purified PvdQ acylase, fluorescence plate reader; 340,000 compounds, 0.063% hits; inhibition, % at 10 µM; in the data active = inhibition above about 30%, passing the limit was not always enough; inconclusive = no clear call, values can overlap the other calls;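 also: 0% = vehicle neutral wells and 100% = reference inhibitor wells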
esBAF inh: inhibitors of esBAF chromatin remodeling in mouse ES cells | Bmi1-luciferase knock-in reporter, 24 h; 100% = twice the neutral-well signal | reporter increase, % at 12.5 µM | 350,000 compounds, 2% hits; in the data active = activation above about 40%; inconclusive = no clear call, values can overlap the other calls;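 also: 0% = median of the plate's neutral control wells and 100% = double that signal; a rise in the Bmi1 reporter signal indicates esBAF inhibition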
An asterisk follows results filed as active; ? = inconclusive; · = no result given.

SMILES	Wnt act	MITF act	Vif inh	Glyco luc inh	PvdQ inh	esBAF inh
C=CCc1c(C)nc2ccc(C(=O)OCC)cc2c1Cl	2	44	3	-6	-13	53*
O=S(=O)(Nc1cccc(-c2ccc(N3CCCCCC3)nn2)c1)c1cccc(F)c1	29	98*	9	-9	-8	66*
O=C(Nc1ccccc1N1CCN(c2ccccc2)CC1)c1ccccc1	42*	-16	-13	-3	-6	·
COc1ccc(NC(=O)N(C)C[C@@H]2Oc3ccc(NC(=O)Nc4ccc(C(F)(F)F)cc4)cc3CC(=O)N([C@@H](C)CO)C[C@H]2C)cc1	·	·	·	·	·	3
Cc1ccc(NC(=O)Nc2ccccc2C(=O)NCc2ccccc2)cc1	·	48	-2	-2	-16	51*
CCOC(=O)C(=Cc1ccc(-n2ccnc2)cc1)C(=O)OCC	56*	-74	-14	2	-12	-6
CCCN1C(=O)/C(=C2\SC(N3CCCCC3)=NC2=O)c2ccccc21	12	79	2	1	-12	74*
O=C(C[C@H]1CC[C@H](NC(=O)Nc2cc(F)ccc2F)[C@H](CO)O1)Nc1ccc(-c2ccccc2)cc1	·	·	·	·	·	16
COc1ccc2nc(NC(=O)c3ccccc3[N+](=O)[O-])sc2c1	8	16	2	-1	-13	50*
COc1ccc(-c2cc(N)n(S(=O)(=O)c3c(F)c(F)c(F)c(F)c3F)n2)cc1OC	-4	-97	59*	4	12	3
CCOc1ccc(/C=C2\CCc3ccccc3C2=O)cc1	10	95*	0	-15	-18	35
Cc1cccc2[nH]c(-c3ccc(NC(=O)c4ccco4)cc3)nc12	·	49	0	-4	-13	84*
Cc1ccc2oc(=O)c(/C=C(\O)c3cccs3)nc2c1	35*	·	89*	-1	-9	·
CCCc1ccc(-c2cc(NC(=O)CSc3n[nH]c(N)n3)n(-c3ccccc3)n2)cc1	·	?	-3	-2	-24	64*
COc1ccc(C(O)c2nc(-c3cc4ccccc4o3)cs2)cc1 (stereo not given)	2	·	-9	2	·	19
COC(=O)Nc1nnc(-c2ccncc2)s1	·	-3	-6	0	0	-1
O=C(NCC1CCCCC1)c1cc(Br)ccc1Cl	1	7	-12	1	34*	3
CCCNC(=O)Nc1ccc2c(c1)C(=O)N(C)C[C@H](OC)[C@@H](C)CN(C(=O)C1CC1)[C@@H](C)CO2	·	·	·	·	·	2
Cn1cnc(S(=O)(=O)N[C@H]2C=C[C@H](CC(=O)Nc3ccccc3)O[C@H]2CO)c1	·	·	·	·	·	2
CC(C)(C)c1csc(NC(=O)c2ccc(Cl)s2)n1	·	38	·	-7	-9	94*
Cc1noc(C)c1S(=O)(=O)Nc1cccc2c1O[C@H](CN(C)Cc1ccncc1)[C@H](C)CN([C@H](C)CO)C2=O	·	·	·	·	·	2
COc1ccc(NC(=O)c2c(NC(=O)CCC(=O)O)sc(-c3ccccc3)c2C)cc1	34*	2	-1	0	-11	·
C[C@H](NC(=O)[C@H]1N[C@H]2c3ccc(-c4cncnc4)c(=O)n3C[C@H]2[C@@H]1CO)c1ccccc1	·	·	·	·	·	2
COC(=O)c1cc2c(s1)-c1ccccc1CC2	3	36	4	3	-1	32
Cc1cccc(Cc2cnc(NC(=O)c3ccc(C)o3)s2)c1	51*	88*	2	-7	-14	·
SMILES	Wnt act	MITF act	Vif inh	Glyco luc inh	PvdQ inh	esBAF inh
Cc1nc(NC(=O)c2ccc3c(c2)OCO3)ccc1Br	-3	129*	-7	-2	2	·
Cc1nn(-c2ccccc2)c(N)c1-c1ccccc1	?	114*	10	1	8	67*
CC(C)(C)NC(=O)NC(=O)COc1ccc(Br)cc1Br	?	32	3	-16	-12	·
O=C(c1ccccc1)c1coc2ccc(O)c(Cl)c12	0	76	-2	-4	2	?
COc1ccc(-c2ccc3c(c2)[C@@H]2[C@@H](CCN2S(=O)(=O)c2ccccc2C)[C@H](CO)N3)cc1	·	·	·	·	·	4
COc1ccccc1NC(=O)N[C@@H]1CC[C@H](CC(=O)N2CCC(Cc3ccccc3)CC2)O[C@@H]1CO	·	·	·	·	·	9
O=C(NC(=O)N1CCN(c2ccccc2)CC1)c1ccc(Cl)cc1	·	·	-13	1	-17	49*

From PubChem BioAssay
